# Laboratory results reported in PubChem BioAssay (NCI).
# The panel holds about 83,000 compounds, 20% with a hit somewhere; the sample as a whole holds those more often.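 Single-dose data. Exposure time 48 hours. Values below 10 considered active.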 A number with no mark means an inactive call. The source made the active and inactive calls.
# Assays:
# Test in all cases: NCI-60 one-dose screen, 48 h (100 = growth as untreated, 0 = no growth, -100 = all killed)
# Conditions in all cases: 10 µM unless noted
# SR leukemia = tested on: SR leukemia
# RPMI-8226 leukemia = tested on: RPMI-8226 leukemia
# OVCAR-5 ovarian = tested on: OVCAR-5 ovarian
# OVCAR-4 ovarian = tested on: OVCAR-4 ovarian
# SK-OV-3 ovarian = tested on: SK-OV-3 ovarian
# IGROV1 ovarian = tested on: IGROV1 ovarian
# OVCAR-3 ovarian = tested on: OVCAR-3 ovarian
# HS 578T breast = tested on: HS 578T breast
# T-47D breast = tested on: T-47D breast
# BT-549 breast = tested on: BT-549 breast
# MDA-MB-435 melanoma = tested on: MDA-MB-435 melanoma
# SW-620 colon = tested on: SW-620 colon
# MCF7 breast = tested on: MCF7 breast
# HCT-116 colon = tested on: HCT-116 colon
# HCC-2998 colon = tested on: HCC-2998 colon
# KM12 colon = tested on: KM12 colon
# NCI/ADR-RES ovarian = tested on: NCI/ADR-RES ovarian
# OVCAR-8 ovarian = tested on: OVCAR-8 ovarian
Structure (SMILES),growth (SR leukemia),growth (RPMI-8226 leukemia),growth (OVCAR-5 ovarian),growth (OVCAR-4 ovarian),growth (SK-OV-3 ovarian),growth (IGROV1 ovarian),growth (OVCAR-3 ovarian),growth (HS 578T breast),growth (T-47D breast),growth (BT-549 breast),growth (MDA-MB-435 melanoma),growth (SW-620 colon),growth (MCF7 breast),growth (HCT-116 colon),growth (HCC-2998 colon),growth (KM12 colon),growth (NCI/ADR-RES ovarian),growth (OVCAR-8 ovarian) [%]
CN1CCN(Cc2ccc(NC(=O)c3cncc(C#Cc4cnc(N)c5ccc(F)cc45)c3)cc2C(F)(F)F)CC1,-25.9% (active),4.27% (active),44.7%,30.9%,-4.24% (active),0.192% (active),19.7%,11.4%,43.5%,42%,19.3%,-64.4% (active),13.2%,-90.9% (active),34.8%,7.82% (active),–,–
O=C(C1CCCCC1)[C@@H]1[C@]2(C(=O)NC3CCCCC32)[C@@H]2CCCN2[C@@]12C(=O)NC1CCC(Cl)CC12 (stereo not given in full),-68.6% [100 µM] (active),-33.6% [100 µM] (active),-89.5% [100 µM] (active),-79.6% [100 µM] (active),-94.1% [100 µM] (active),–,-91.9% [100 µM] (active),-43.6% [100 µM] (active),-69% [100 µM] (active),-91.6% [100 µM] (active),-91% [100 µM] (active),-89.6% [100 µM] (active),-51.4% [100 µM] (active),-91.2% [100 µM] (active),–,-86% [100 µM] (active),-68.2% [100 µM] (active),–
Cc1ccc(C(=O)c2ccc(CC(=O)N=Nc3c(O)[nH]c4ccc(Br)cc34)n2C)cc1,101%,92.7%,91.7%,97.6%,91.3%,77.5%,105%,99.6%,74.5%,100%,98.7%,91.2%,86.9%,86%,–,97.9%,87.7%,–
COCCn1cc(-c2csc(-c3c[nH]c4ccc(Br)cc34)n2)c2cccnc21,17%,22.2%,55.5%,31.2%,47.1%,42.3%,39%,44.5%,-1.1% (active),22.6%,29%,27.9%,12%,24.2%,15.3%,13.4%,10.8%,–
CN(CCCNC(=O)CCOCCOCCOCCNC(=O)Cc1ccc2ccc3cccc4ccc1c2c34)CCCNc1cc(-c2ccc3ccccc3c2)nc2ccccc12,-74.8% (active),-48.9% (active),-86.4% (active),-90.6% (active),-96.8% (active),-43.8% (active),-92% (active),-58.9% (active),-80.9% (active),-83.6% (active),-79.6% (active),-79.6% (active),-82.3% (active),-98.2% (active),-87.4% (active),-86.6% (active),8.51% (active),–
Nc1nc2c(c3ncccc13)C(c1cccc(Cl)c1)Cc1ncccc1-2 (stereo not given),8.92% (active),32.4%,44.7%,52.4%,14.1%,50.5%,0.176% (active),31.1%,30.1%,38.7%,-57.9% (active),23.1%,17.2%,24.4%,34.4%,19.4%,18.7%,–
CN1CCN(CC(=O)Nc2ccc3ncnc(Nc4ccc(Oc5cccc(C(F)(F)F)c5)c(Cl)c4)c3c2)CC1,-6.28% (active),-12.7% (active),52.9%,-18.8% (active),23.2%,-44.6% (active),4.81% (active),-12% (active),44.4%,73.1%,-86% (active),-68% (active),-51.3% (active),6.69% (active),-5.89% (active),23.5%,46.1%,–
Cn1cc(-c2nn3cc(-c4cccs4)nc3s2)c2cc(F)ccc21,11.8%,31.2%,42.7%,60.5%,44.9%,35.3%,5.2% (active),1.66% (active),45%,43.1%,-43.4% (active),12.4%,21.4%,14.2%,66.8%,22.2%,21.1%,–
CCCn1nc(C(=O)N(C)Cc2ccccc2)c2c1CCC(N1CCc3ccccc31)C2 (stereo not given),104%,90.8%,92.2%,102%,112%,85.1%,102%,96.4%,108%,94.8%,106%,104%,85.3%,77.8%,116%,106%,94.4%,–
CNC(=O)c1ccccc1Nc1nc(Nc2cc(OC)c(OC)c(OC)c2)ncc1Br,6.27% (active),41.5%,13.3%,-34.5% (active),-77.2% (active),4.34% (active),-6.51% (active),-3.22% (active),-25.2% (active),-93.5% (active),6.45% (active),5.27% (active),1.48% (active),1.45% (active),-32.5% (active),7.57% (active),-10.7% (active),–
C=CCn1c(SCC(=O)Nc2ccc(/C(C)=N/O)cc2)nnc1-c1cc(-c2ccc(S(N)(=O)=O)cc2)nc2ccccc12,56.7%,48.8%,93.5%,66.2%,109%,–,70.9%,74.1%,27.4%,58.8%,67.3%,84.2%,43.3%,77.7%,101%,86.5%,–,54.7
COc1ccc2nc(Cl)c(/C=C3\CC(c4ccccc4)=NN(c4ccccc4)C3=O)cc2c1,76.6%,97.3%,93.5%,37.4%,46.5%,50.7%,74.4%,32.9%,73.1%,43.3%,90.3%,88.7%,82%,54.1%,85%,90.3%,60.2%,–
Cc1ccc(-c2csc(N(C(=O)N3CCN(c4cc5c(cc4F)c(=O)c(C(=O)O)cn5C4CC4)CC3)c3ccccc3)n2)cc1,–,17.6%,13.2%,28.4%,28.2%,12.5%,7.88% (active),33.5%,13%,-2.16% (active),14.9%,19.1%,7.97% (active),6.17% (active),13.1%,4.3% (active),6.88% (active),15.6
Cc1nn(-c2ccccc2)c(N)c1N=C1NC(=O)/C(=C/c2ccc(Br)cc2)S1,–,42.3%,72.7%,95.6%,84.8%,99.6%,72%,93.6%,85.3%,78.6%,49.7%,84.2%,78.2%,68%,111%,76%,77.7%,98.8
CC(=O)OC(c1ccccc1)C1CCOC1=O (stereo not given),–,111%,86.8%,88.3%,106%,102%,102%,111%,106%,120%,96.3%,102%,102%,101%,97.2%,106%,97%,104
